Laboratory results: PubChem BioAssay AID1159580 (chemical genetic matrix, 2015)
Screen size: about 5,500 compounds; about 2,000 (36%) were called active. Another 18% or so got no clear call; they are omitted. Rule as the data show it: active = normalized growth mostly below about 0.91 (no sharp cut-off); inconclusive = no clear call, values can overlap the other calls; inactive = mostly above about 0.92. The list shows a part of the results.

Experiment: chemical genetic growth profiling, strain panel (AID 1159580);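 also: tested at 20 µM; growth read once vehicle control cultures reached saturation at 30 °C; 1 = growth at the plate median or of vehicle wells; lower values mean less growth of the strain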
Settings: growth OD

Measured: normalized growth

CC[C@H]1OC(=O)[C@H](C)[C@@H](O[C@H]2C[C@@](C)(OC)[C@@H](O)[C@H](C)O2)[C@H](C)[C@@H](O[C@@H]2O[C@H](C)C[C@H](N(C)C)[C@H]2O)[C@](C)(OC)C[C@@H](C)C(=O)[C@H](C)[C@@H](O)[C@]1(C)O
inactive: S. cerevisiae deletion strains, locus YAL013W, strain DEP1, active compounds read low 0.992 | S. cerevisiae deletion strains, locus YBR021W, strain FUR4, active compounds read low 1.01 | S. cerevisiae deletion strains, locus YBR229C, strain ROT2, active compounds read low 0.989 | S. cerevisiae deletion strains, locus YCL029C, strain bik1, active compounds read low 0.994 | S. cerevisiae deletion strains, locus YDL035C, strain GPR1, active compounds read low 0.977 | S. cerevisiae deletion strains, locus YDL074C, strain BRE1, active compounds read low 0.949 | S. cerevisiae deletion strains, locus YDL101C, strain DUN1, active compounds read low 0.992 | S. cerevisiae deletion strains, locus YDL134C, strain PPH21, active compounds read low 0.989 | S. cerevisiae deletion strains, locus YDL185W, strain tfp1, active compounds read low 0.994 | S. cerevisiae deletion strains, locus YDL192W, strain arf1, active compounds read low 0.966 | S. cerevisiae deletion strains, locus YDR101C, strain arx1, active compounds read low 0.973 | S. cerevisiae deletion strains, locus YDR150W, strain NUM1, active compounds read low 0.987 | S. cerevisiae deletion strains, locus YDR162C, strain NBP2, active compounds read low 0.974 | S. cerevisiae deletion strains, locus YDR318W, strain mcm21, active compounds read low 0.986 | S. cerevisiae deletion strains, locus YDR388W, active compounds read low 0.986 | S. cerevisiae deletion strains, locus YDR502C, strain sam2, active compounds read low 0.99 | S. cerevisiae deletion strains, locus YEL061C, strain CIN8, active compounds read low 0.985 | S. cerevisiae deletion strains, locus YER110C, active compounds read low 1.04 | S. cerevisiae deletion strains, locus YER155C, strain BEM2, active compounds read low 0.987 | S. cerevisiae deletion strains, locus YER167W, strain BCK2, active compounds read low 0.986 | S. cerevisiae deletion strains, locus YGL078C, strain dbp3, active compounds read low 1.01 | S. cerevisiae deletion strains, locus YGL086W, strain mad1, active compounds read low 0.969 | S. cerevisiae deletion strains, locus YGL248W, strain PDE1, active compounds read low 0.986 | S. cerevisiae deletion strains, locus YGR078C, strain PAC10, active compounds read low 0.991 | S. cerevisiae deletion strains, locus YGR135W, strain pre9, active compounds read low 0.989 | S. cerevisiae deletion strains, locus YGR229C, strain SMI1, active compounds read low 0.963 | S. cerevisiae deletion strains, locus YGR252W, strain gcn5, active compounds read low 0.932 | S. cerevisiae deletion strains, locus YHR030C, strain SLT2, active compounds read low 0.986 | S. cerevisiae deletion strains, locus YHR079C, strain IRE1 (second series), active compounds read low 0.983 | S. cerevisiae deletion strains, locus YHR094C, strain hxt1, active compounds read low 0.982 | S. cerevisiae deletion strains, locus YHR129C, strain ARP1, active compounds read low 0.981 | S. cerevisiae deletion strains, locus YHR200W, strain rpn10, active compounds read low 0.98 | S. cerevisiae deletion strains, locus YIL066C, strain RNR3, active compounds read low 0.985 | S. cerevisiae deletion strains, locus YIL073C, strain SPO22, active compounds read low 0.985 | S. cerevisiae deletion strains, locus YIL125W, strain kgd1, active compounds read low 1.01 | S. cerevisiae deletion strains, locus YIR030C, strain dcg1, active compounds read low 0.999 | S. cerevisiae deletion strains, locus YJL095W, strain BCK1, active compounds read low 0.971 | S. cerevisiae deletion strains, locus YJL134W, strain LCB3, active compounds read low 0.989 | S. cerevisiae deletion strains, locus YJL168C, strain set2, active compounds read low 0.978 | S. cerevisiae deletion strains, locus YJL187C, strain SWE1 (second series), active compounds read low 0.989 | S. cerevisiae deletion strains, locus YJR043C, strain POL32, active compounds read low 0.958 | S. cerevisiae deletion strains, locus YJR075W, strain HOC1, active compounds read low 0.954 | S. cerevisiae deletion strains, locus YKL009W, strain mrt4, active compounds read low 0.997 | S. cerevisiae deletion strains, locus YKL068W, active compounds read low 0.982 | S. cerevisiae deletion strains, locus YKL085W, strain MDH1 (second series), active compounds read low 0.978 | S. cerevisiae deletion strains, locus YKL085W, strain MDH1, active compounds read low 0.978 | S. cerevisiae deletion strains, locus YKL190W, strain CNB1, active compounds read low 0.967 | S. cerevisiae deletion strains, locus YKR001C, strain vps1, active compounds read low 0.999 | S. cerevisiae deletion strains, locus YLR039C, strain RIC1, active compounds read low 0.979 | S. cerevisiae deletion strains, locus YLR058C, strain SHM2, active compounds read low 0.987 | S. cerevisiae deletion strains, locus YLR102C, strain apc9, active compounds read low 0.997 | S. cerevisiae deletion strains, locus YLR262C, strain YPT6, active compounds read low 1.03 | S. cerevisiae deletion strains, locus YLR268W, strain sec22, active compounds read low 0.987 | S. cerevisiae deletion strains, locus YLR330W, strain CHS5, active compounds read low 0.992 | S. cerevisiae deletion strains, locus YLR342W, strain FKS1 (second series), active compounds read low 0.956 | S. cerevisiae deletion strains, locus YLR371W, strain rom2, active compounds read low 0.967 | S. cerevisiae deletion strains, locus YLR418C, strain cdc73, active compounds read low 0.916 | S. cerevisiae deletion strains, locus YML016C, strain PPZ1, active compounds read low 0.986 | S. cerevisiae deletion strains, locus YML032C, strain rad52, active compounds read low 0.971 | S. cerevisiae deletion strains, locus YML124C, strain tub3, active compounds read low 0.983 | S. cerevisiae deletion strains, locus YMR078C, strain ctf18, active compounds read low 1 | S. cerevisiae deletion strains, locus YMR223W, strain ubp8, active compounds read low 0.998 | S. cerevisiae deletion strains, locus YMR263W, strain SAP30, active compounds read low 0.987 | S. cerevisiae deletion strains, locus YMR307W, strain GAS1, active compounds read low 0.789 | S. cerevisiae deletion strains, locus YNL067W, strain RPL9B, active compounds read low 0.983 | S. cerevisiae deletion strains, locus YNL128W, strain TEP1, active compounds read low 0.979 | S. cerevisiae deletion strains, locus YNL153C, strain GIM3, active compounds read low 0.983 | S. cerevisiae deletion strains, locus YNL233W, strain BNI4, active compounds read low 0.982 | S. cerevisiae deletion strains, locus YNL250W, strain rad50, active compounds read low 1 | S. cerevisiae deletion strains, locus YNL271C, strain bni1, active compounds read low 1.01 | S. cerevisiae deletion strains, locus YNL298W, strain CLA4, active compounds read low 1.02 | S. cerevisiae deletion strains, locus YNL307C, strain MCK1, active compounds read low 1 | S. cerevisiae deletion strains, locus YNL322C, strain KRE1, active compounds read low 0.987 | S. cerevisiae deletion strains, locus YNR052C, strain pop2, active compounds read low 0.937 | S. cerevisiae deletion strains, locus YOL006C, strain TOP1, active compounds read low 0.757 | S. cerevisiae deletion strains, locus YOL012C, strain htz1 0.325 | S. cerevisiae deletion strains, locus YOL147C, strain pex11, active compounds read low 0.993 | S. cerevisiae deletion strains, locus YOR061W, strain CKA2, active compounds read low 0.987 | S. cerevisiae deletion strains, locus YOR069W, strain VPS5, active compounds read low 0.98 | S. cerevisiae deletion strains, locus YOR136W, strain idh2, active compounds read low 1.01 | S. cerevisiae deletion strains, locus YOR144C, strain elg1, active compounds read low 0.973 | S. cerevisiae deletion strains, locus YOR184W, strain ser1, active compounds read low 0.991 | S. cerevisiae deletion strains, locus YOR316C, strain cot1, active compounds read low 0.986 | S. cerevisiae deletion strains, locus YPL055C, strain LGE1, active compounds read low 0.962 | S. cerevisiae deletion strains, locus YPL241C, strain CIN2, active compounds read low 0.976 | S. cerevisiae deletion strains, locus YPR119W, strain clb2, active compounds read low 0.975 | S. cerevisiae deletion strains, locus YPR141C, strain kar3, active compounds read low 1.01 | S. cerevisiae deletion strains, locus YPR163C, strain tif3, active compounds read low 0.955 | S. cerevisiae deletion strains, locus YPR167C, strain met16, active compounds read low 0.996 | S. cerevisiae deletion strains, strain wtn01, active compounds read low 0.964 | S. cerevisiae strains, strain wild type, active compounds read low 0.982
